The text below walks through data of PubChem BioAssay.

A short description of this assay: small molecules captured by biotinylated probe aFGF10 – biochemical, small-molecule microarray, fluorescence 635/667, stem cell growth factor project, primary screen (AID 1071).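 Further: score merges 667 nm spot intensity and signal to noise from triplicate slides.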 Conditions: higher = more signal.
For the compound `CCOC(=O)[C@H](CC(C)C)NC(=O)CCC1CC(OC(=O)NCc2cccc3ccccc23)CC2(CCCC(COC(=O)NCC3CCCCC3)O2)O1` (stereo not given in full), the composite z-score was 0.54.
Turning to `CC(C)CCN1CCc2nc(COc3ccccc3)c3c(c2C1)CO[C@@H](C)C3`, the composite z-score was 0.0995.
For the compound `COC(=O)CC=C[C@@H](C)[C@@H](C=NO[C@H](C)c1cn([C@H](CO)Cc2ccccc2)nn1)OC`, the composite z-score came to 0.257.
As for `CON=C(C)CCC(=O)OC[C@H]1O[C@H](c2ccccc2)C=C[C@@H]1Oc1ccc(OC)cc1`, the composite z-score is 0.111.
The same measure for `CCOC(=O)NN=C1C[C@@H](O)[C@@H](O)[C@@H]2[C@@H]3C(=O)N(c4cccc(Oc5ccccc5)c4)C(=O)[C@@H]3CC[C@@H]12`: 0.542; for `CCN1C(=O)[C@H]2[C@H]3[C@H](O)[C@H](O)CC(=NO[C@@H](C)c4cn([C@H](CO)Cc5ccccc5)nn4)[C@@H]3CC[C@H]2C1=O`: 0.859; for `COC(=O)CC=C[C@@H](C)[C@@H]1C=C[C@H](O)[C@@H](CO)O1`: 0.376.
`C[C@@H](ON=C1[C@H]2CCn3c(=O)n(-c4ccccc4)c(=O)n3[C@H]2[C@H](O)[C@@H]2O[C@H]12)c1cn([C@@H]2COC[C@H]2O)nn1` came in with a composite z-score of 0.35.
`CC(CCC(=O)OC[C@H]1O[C@H](C#Cc2ccccc2)C=C[C@@H]1Oc1ccc(C)cc1)=NO[C@H](C)c1cn([C@H](CO)Cc2ccccc2)nn1` displayed a composite z-score of 0.191.
The compound `C#CCCCON=C1C[C@@H](O)[C@@H](O)[C@@H]2[C@@H]3C(=O)N(C(C)(C)C)C(=O)[C@@H]3CC[C@H]12` displayed a composite z-score of -0.104.
The compound `COc1ccc(COC(=O)NN=C2C[C@@H](O)[C@@H](O)[C@@H]3[C@@H]4C(=O)N(C5CCCCC5)C(=O)[C@@H]4CC[C@H]23)cc1` yielded a composite z-score of -0.396.
The same measure for `COC(=O)CC=C[C@H](C)[C@@H](OCc1cccc(Br)c1)[C@@H](C)[C@H](OC)C1CCCCC1`: 0.106.
With `Cc1ccc(S(=O)(=O)N[C@@H]2COC(=O)[C@@H](C)COC(=O)CC=C[C@H]2C)cc1`, the composite z-score worked out at 0.259.
For the compound `O=C1[C@H]2[C@H]3[C@H](O)[C@H](O)CC(=NO[C@@H]4O[C@H](CO)[C@@H](O)[C@H](O)[C@H]4O)[C@H]3CC[C@H]2C(=O)N1c1cccc(Oc2ccccc2)c1`, the composite z-score worked out at 0.435.
`CCC1=NOC(CCC2CC(OC(=O)NCc3cccc4c3OCO4)CC3(CCCC(COC(=O)NCCc4ccccc4OC)O3)O2)C1` (stereo not given) displayed a composite z-score of 0.504.
In the case of `CCOC(=O)[C@H](CC(C)C)NC(=O)CCC1CC(OC(=O)NCc2cccc3ccccc23)CC2(CCCC(COC(=O)NCCOc3ccccc3)O2)O1` (stereo not given in full), the composite z-score was 0.273.
For `O=c1n(Cc2cc3c(cc2Cl)OCO3)c(=O)n2n1CC[C@@H]1C(=NOCc3ccccc3)[C@H]3O[C@H]3[C@@H](O)[C@@H]12` the value was 0.47; for `COC(=O)[C@@H]1CC[C@H](C)[C@@H](c2ccc(C)cc2)N1C(=O)c1ccc(C=NO[C@@H](C)c2cn([C@H](CO)Cc3ccccc3)nn2)cc1`, 0.496; for `CC(C)=CCCC(C)=CCON=C1C[C@@H](O)[C@@H](O)[C@@H]2[C@@H]3C(=O)N(Cc4ccccc4)C(=O)[C@@H]3CC[C@H]12`, 0.734.
In turn, `CC(C)C[C@H](NC(=O)CCC1CC(OC(=O)NCc2cccc3ccccc23)CC2(CCCC(COC(=O)NCc3ccccc3)O2)O1)C(=O)NCC(c1ccccc1)c1ccccc1` (stereo not given in full) gave a composite z-score of 0.618.
Consider `CC(C)CON=C1C[C@@H](O)[C@@H](O)[C@@H]2[C@@H]3C(=O)N(C4CCCCC4)C(=O)[C@@H]3CC[C@@H]12`, for which the composite z-score was found to be 0.0675.
`C[C@@H](c1ccccc1)N1C(=O)[C@H]2[C@H]3[C@H](O)[C@H](O)CC(=NO[C@@H]4O[C@H](CO)[C@@H](O)[C@H](O)[C@H]4O)[C@H]3CC[C@H]2C1=O` had a composite z-score of 0.303.
In turn, `COC(=O)[C@@H]1CC[C@H](C)[C@@H](c2ccc(C)cc2)N1C(=O)c1ccc(C=NOC[C@@H](C)[C@H](OCc2ccccc2)C(C)C)cc1` had a composite z-score of 0.41.
Take `C[C@@H](c1ccccc1)N1C(=O)[C@H]2[C@H]3[C@H](O)[C@H](O)CC(=NOCc4ccccc4)[C@H]3CC[C@H]2C1=O`: the composite z-score was 0.0945.
In turn, `COC(=O)CC=C[C@@H](C)[C@@H](C=NOCC[C@@H]1C=C[C@H](OC(C)=O)[C@@H](COC(C)=O)O1)OC` registered a composite z-score of 0.502.
